About 2,700 (4%) of roughly 68,000 compounds showed an effect of 50% or more. The entries come from a sample that favours strong results as a whole.

For the assay, the system named is Plasmodium berghei. Description: Screen against P. berghei liver stage (PbLuc), transformed with Luciferase, at 2uM. The class given is functional, HepG2. Particulars: tested at 2 uM.
For `CC(C)(C)Oc1ccccc1CNC(=O)C1CCCOC1` (configuration not stated), the INHIBITION was determined as 52.98%.
Regarding `CCn1cc(CN2CCN(CC(O)c3ccc(C)cc3C)CC2)c(C)n1` (configuration not stated), the INHIBITION came to 54.9%.
Take `CCOc1cccc(NS(=O)(=O)c2cc(C)c(C(=O)O)s2)c1`: the INHIBITION was found to be 40.85%.
For `CN1CCCN(C(=O)c2ccnn2-c2ccc3ccccn23)CC1` the value was -25.2%; for `COc1cccc2c1OCC(C(=O)NCCn1nc(C)c(Cl)c1C)C2` (configuration not stated), 24.36%; for `Cc1nccn1C1CCCN(C(=O)c2ccc3cc[nH]c3c2)C1` (configuration not stated), 74.35%.
For `CNc1cc(C2CN(C(=O)c3cscn3)CCO2)nc(C)n1` (configuration not stated) the value was 26.69%; for `COc1ccc(-c2nc(C3CCNCC3)cc3c2ncn3C)cc1`, -0.45%.
On to `CCc1ccc(S(=O)(=O)N2CCCC3(CCCN3S(C)(=O)=O)C2)cc1` (configuration not stated), for which the INHIBITION is recorded as 28.41%.
On to `COCC(=O)N1C[C@H]2CNC[C@@]2(C(=O)NCc2c(C)noc2C)C1`, for which the INHIBITION came to 1.8%.
The figure for `CN1CCN(C[C@H]2CC[C@@H](Cc3ccc4c(c3)OCO4)O2)CC1` is 25.69%; for `O=C(Nc1ccc2ncccc2c1)C1CC(=O)N(Cc2ccccn2)C1` (configuration not stated) it is -6.89%; for `CCOc1c(Br)cc(CNCCc2nnc3n2CCCCC3)cc1OC` it is 23.16%.
The figure for `CN(C)C(=O)c1cn[nH]c1C1CCCN1Cc1nccn1C` (configuration not stated) is 11.2%.
The figure for `Cc1ccc(C2CCCCCN2CCNS(C)(=O)=O)o1` (configuration not stated) is 48.21%; for `CCN(Cc1cnn(C)c1)C[C@H]1CC[C@@H](Cc2ccc(OC)nc2)O1` it is -6.22%.
For the compound `CCC(NC(=O)c1cccc(N2CCCC2=O)c1)c1ccc(OC)cc1` (configuration not stated), the INHIBITION is 30.34%.
For the compound `CCCc1ccc(C(=O)N2Cc3c(Cn4ccnc4)nn(C)c3C2)cc1`, the INHIBITION is on record as 1.81%.
The figure for `CCO[C@H]1CO[C@@]2(CCCN(S(=O)(=O)c3ccccc3)C2)C1` is -89.74%; for `Cc1cc2c(=O)n3c(nc2s1)CCN(C(=O)c1nn(C)cc1Cl)CC3` it is 26.56%; for `Cc1cnc2c(S(=O)(=O)N(C)C3CCS(=O)(=O)C3)cccc2c1` (configuration not stated) it is 47.87%.
As to `COc1ncccc1CN1C[C@@H]2OCCN(CCN(C)C)[C@@H]2C1`, the INHIBITION is 22.18%.
In the case of `Cc1cnn(CC2CCCN2C(=O)c2ccccc2-n2cccn2)c1` (configuration not stated), the INHIBITION is listed as 76.38%.
The figure for `COc1ccccc1N1CCN(Cc2nc(C)c(C)o2)CC1` is -63.57%; for `Cc1nn(C2CCS(=O)(=O)C2)c(O)c1Cc1ccccc1Cl` (configuration not stated) it is -0.89%; for `CN(C)C(=O)c1cnc(-c2ccc3c(c2)OCO3)s1` it is -197.6%.
The figure for `Cc1cc(C)cc(C(=O)N2CCCN(CC(N)=O)CC2)c1` is 16.13%; for `CNC(=O)C(C)(C)N1CCC[C@H]1C(=O)NC1CC1` it is 24.91%; for `Cc1occc1C(=O)N1CCCS1(=O)=O` it is 29.41%.
For `COc1cccc(Cl)c1C(C(=O)O)N1CCC(O)(c2cccnc2)CC1` (configuration not stated) the value was -4.09%; for `CN(CCc1cccs1)CCc1nccs1`, 55.25%.
Consider `COCCNC(=O)NC1(c2ccccc2F)CC1`, for which the INHIBITION came out at 54.49%.
The figure for `CN1CCN(Cc2nnc(C3CCN(C4CCCCC4)CC3)n2C)CC1` is 26.81%; for `CC(C)=CCCN1CCN(C)C2(CCC(=O)N(C)CC2)C1` (configuration not stated) it is 77.56%.
The figure for `CCC1c2ccsc2CCN1C(=O)NCc1cccnc1N(C)C` (configuration not stated) is 8.5%; for `Cc1ncnc2c1CCN(Cc1ccc3c(c1)OCO3)CC2` it is -39.9%.
For `COc1ccccc1C1(CNc2ncc(S(N)(=O)=O)s2)CC1` the value was 7.67%; for `Cn1cc(S(=O)(=O)Nc2ccc3[nH]c(C4CCC4)nc3c2)cn1`, 48.21%.
Turning to `O=C(c1ccncc1)N1CCC(Oc2cccc(C(F)(F)F)c2)CC1`, the INHIBITION is on record as 26.74%.
For `O=C1CCC2(CCN(Cc3cscn3)CC2)CN1CCCO` the value was -8.8%.
For `CC(C)n1ccnc1CN1CCCN(C(=O)c2cscn2)CC1` the value was -28.58%; for `CC(C(=O)N1CCN(C(=O)c2ccc(F)cc2)CC1)n1ccnc1` (configuration not stated), 54.41%.
The figure for `Cc1cc(C)cc(CN2CCN(Cc3cccc(CCN)c3)CC2=O)c1` is 61.75%; for `CCn1nc(C)c2c1cnn2CCNS(C)(=O)=O` it is 15.46%.
With `CN(C(=O)c1ccncc1)c1nnc(C2CCOC2)s1` (configuration not stated), the INHIBITION came out at 24.58%.
Consider `CN(Cc1cccc(F)c1)C(=O)CN1CCOC(Cn2cccn2)C1` (configuration not stated), for which the INHIBITION is on record as 20.28%.
The figure for `CN1CC(C(=O)NCc2cccnc2OCC(F)(F)F)CC1=O` (configuration not stated) is 9.21%; for `O=C(CCNc1ncccn1)NCc1ccc(Br)s1` it is 64.22%; for `CNS(=O)(=O)c1ccc(CNC(=O)N(C)C(C)COC)cc1` (configuration not stated) it is -30.49%.
For `CCC(C)S(=O)(=O)N1CCc2nc(C3CCNCC3)ncc2C1` (configuration not stated) the value was -0.83%.
The figure for `CCc1nc(CN2CCCN(C(=O)c3cnc(C)cn3)CC2)cs1` is -12.19%; for `Cc1nc(C)c(CC(=O)N2C[C@H]3CC[C@@H](C2)N(CC2CC2)C3)s1` it is -38.36%.
